Measured values from PubChem BioAssay AID488835 (Broad Institute, 2010).
Hit rate of the full screen: of about 1,400 compounds, about 140 (10%) were called active.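 Rule for the calls: active = Half-maximal inhibitory dose from the fit at or below ten times the top valid tested dose; inconclusive = Invalid fit, or flat curve showing 30 to 70% inhibition; inactive = the rest.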 A selection follows. Potency and affinity values are given separately.

The molecules below were run against Lysine-specific demethylase 4C (Homo sapiens) (UniProt Q9H3R0) (assay: GASC-1 (JMJD2C) histone demethylase inhibitors, dose response, biochemical, DELFIA europium, cherry-picked samples (AID 488835;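 note: signal is the H3K9me2 demethylation product detected by a dimethyl-specific antibody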)). Settings: GST-JMJD2C(1-420), H3K9me3 demethylation; series mostly up to 6 µM.
Chain of Lysine-specific demethylase 4C (Homo sapiens) (Q9H3R0 1-420 limits assumed): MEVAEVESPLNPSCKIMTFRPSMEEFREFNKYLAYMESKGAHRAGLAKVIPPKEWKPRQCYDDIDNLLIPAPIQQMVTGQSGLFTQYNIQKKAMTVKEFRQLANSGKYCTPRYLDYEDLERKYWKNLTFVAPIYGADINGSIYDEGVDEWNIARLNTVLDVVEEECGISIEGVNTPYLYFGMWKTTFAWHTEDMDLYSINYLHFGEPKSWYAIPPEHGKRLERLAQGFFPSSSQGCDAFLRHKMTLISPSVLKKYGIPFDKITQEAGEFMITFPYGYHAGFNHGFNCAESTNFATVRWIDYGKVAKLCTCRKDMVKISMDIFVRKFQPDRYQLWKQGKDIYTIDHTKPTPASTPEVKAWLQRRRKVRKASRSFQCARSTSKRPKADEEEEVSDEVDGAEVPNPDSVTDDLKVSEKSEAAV

outcome, inactive:
Cc1cccn2c(=O)c(C(=O)NC3CC(C)CC(C)(C)C3)c(O)nc12 (stereo unspecified)
Cc1cccc(NC(=O)C2CCN(S(=O)(=O)c3cccc4nsnc34)CC2)n1
CCOc1ccc(NCc2nnc(SCC(=O)Nc3cc(C)on3)n2-c2ccccc2OC)cc1
CC(=O)Nc1ccc(NC(=O)CSc2ncnn2-c2ccccc2)cc1
COCCNC(=S)N1CCN(C)CC1
C/C(=N\N1CCN(c2ccccc2)CC1)c1ccncc1
COc1ccc(OC)c(/C=N/NC(=O)CNC(=O)c2ccc(S(=O)(=O)N3CCOCC3)cc2)c1
COc1ccc(OCC(=O)N/N=C/C(C)=C/c2ccco2)c(Br)c1
CC(C)(C)n1nnnc1C(c1cccnc1)N1CCN(c2ccccc2)CC1 (stereo unspecified)
Cc1cccc(N2CCN(C(=O)c3ccc(CS(=O)(=O)c4ccccc4C)o3)CC2C)c1 (stereo unspecified)
Cc1ccc(C(O)(C(=O)NNc2ccccn2)c2ccc(C)cc2)cc1
Cc1ccc(C)c(N(C(=O)c2csnn2)C(C(=O)NC2CCCC2)c2cccnc2)c1 (stereo unspecified)
CN(c1cccc(Cl)c1)S(=O)(=O)c1cccc(C(=O)Nc2ccc3c(c2)CCC3)c1
O=C(O)COc1ccc(NC(=O)C(c2ccccc2)c2ccccc2)cc1
Cc1ccc(-n2nnc3c(SCC(=O)NCC4CCCO4)ncnc32)cc1 (stereo unspecified)
CC(=O)c1sc(NC(=O)c2ccc(C)cc2)nc1C
Cc1ccc(CNC(=O)Cc2ccc(-c3ccccc3)cc2)cc1
NCCN1CCN2C(=O)CN(C(=O)c3ccccc3)CC12 (stereo unspecified)
CC(CC(=O)Nc1cc([N+](=O)[O-])ccc1Cl)c1ccccc1 (stereo unspecified)
COc1ccc(N(CC(=O)Nc2ccc(S(=O)(=O)N3CCCC3)cc2)S(C)(=O)=O)cc1OC
COc1ccc(NC(=O)CCN2CCCCCC2)cc1
Cc1ccc(NC(=O)c2ccc(OC(=O)CCN3C(=O)c4ccccc4C3=O)cc2)cc1
Cc1ccc(NC(=O)CSc2nnc(-c3cccs3)n2Cc2ccco2)cc1
COc1ccc(N2CCN(C(=O)CSc3nnc(-c4cccnc4)n3-c3ccccc3)CC2)cc1
COc1cc(S(=O)(=O)N(Cc2cccs2)CC2CCCO2)ccc1-n1cnnn1 (stereo unspecified)
CCOC(=O)c1sc2nc(N3CCOCC3)c3c(c2c1N)CCN(Cc1ccccc1)C3
CCOC(=O)c1c(C)[nH]c(C)c1S(=O)(=O)N(C)CC(=O)N(C)Cc1ccccc1
CCOC(=O)c1c(S(=O)(=O)N2CCN(c3ccc(F)cc3)CC2)c(C)n(C)c1C
C[C@H]1CN([C@@H](C)CO)C(=O)c2cccc(NS(=O)(=O)c3ccc(F)cc3)c2O[C@H]1CN(C)S(=O)(=O)c1cn(C)cn1
Cc1ccc(C(=O)CN2C(=O)C(=O)N(Cc3ccccc3)C2=O)cc1
COc1cccc(/C=C/C(=O)OCC(=O)NCc2ccc(Cl)cc2)c1
O=C(Nc1c(Cl)cccc1Cl)c1cc(-c2ccco2)on1
Cc1ccc(C(=O)NCc2ccco2)cc1Br
Cc1ccc(S(=O)(=O)N(C)C[C@@H]2Oc3ccc(NC(=O)Cn4cnnn4)cc3C(=O)N([C@@H](C)CO)C[C@H]2C)cc1
CCn1c(CNC(=O)Cc2ccc(OC)cc2)nnc1SCC(=O)NC1CCCCC1
CCn1nnnc1SCC(=O)NCc1cccs1
Cc1ccccc1-c1ccc(=O)n(CC(=O)Nc2ccc(N3CCOCC3)cc2)n1
CC(C)CC(=O)Nc1ccccc1N1CCOCC1
CC1Oc2ccccc2N(Cc2ccccc2Cl)C1=O (stereo unspecified)
CCOC(=O)C1=C(CSc2nc(-c3ccncc3)ccc2C#N)OC(N)=C(C#N)C1c1cccnc1 (stereo unspecified)
CCn1c(SCC(=O)NCC(=O)Nc2ccc(F)cc2)nnc1-c1ccncc1
Cc1nc2sc(C(c3cccc(F)c3)N3CCOCC3)c(O)n2n1 (stereo unspecified)
Cc1cc(=S)c2cccc(C)c2[nH]1
CC(C)CC1c2[nH]c3ccccc3c2CCN1C(=O)c1cnccn1 (stereo unspecified)
Cc1noc(C)c1S(=O)(=O)N(C)C[C@H]1Oc2c(cccc2N(C)C)C(=O)N([C@H](C)CO)C[C@@H]1C
CCOC(=O)c1c(C)[nH]c(C(=O)CN2CCOCC2)c1C
FC(F)(F)c1cccc(NCc2cn3cccnc3n2)c1
Cc1ccc(OCc2nnnn2-c2ccccc2)cc1
O=C(Nc1cccnc1)c1ccccc1Oc1ccccc1
Cc1nnc(N(C)C(=O)c2ccccn2)s1
CCOc1cc(NC(=S)NCCOC)c(OCC)cc1NC(=O)c1cccs1
O=C(COc1c(CO)cc(Br)cc1CO)NC1CCCc2ccccc21 (stereo unspecified)
CCOC(=O)N1CCN(C(=S)NC(C)(C)C)CC1
Cc1cccc(CN2CCC(Oc3ccc(C(=O)N4CCCC4)cc3)CC2)n1
CCOC(=O)c1c(S(=O)(=O)NCC(=O)Nc2cccc(C)c2C)c(C)n(C)c1C
CCOC(=O)c1c(S(=O)(=O)N2CCCC(C(=O)Nc3ccc(C)cn3)C2)c(C)n(C)c1C (stereo unspecified)
CCCCCCC(=O)N1CCN(c2cc3c(cc2F)c(=O)c(C(=O)O)cn3CC)CC1
c1csc(Cn2nnnc2CN2CCN(c3nc4ccccc4s3)CC2)c1
O=C(NCc1nnc(SCC(=O)N2CCCC2)o1)c1c(F)cccc1Cl
CCC(=O)Nc1cc2c(C)cc(=O)oc2cc1C
COc1ccc(C(=O)Nc2ncc3c(n2)CC(c2ccco2)CC3=O)cc1 (stereo unspecified)
O=C(Nc1ccc(-c2csc(Nc3ccc(Cl)cc3)n2)cc1)c1ccccc1
C[C@H]1CN([C@@H](C)CO)C(=O)c2cc(NC(=O)C3CCCCC3)ccc2O[C@H]1CN(C)S(=O)(=O)c1ccccc1
COC(=O)[C@]1(C)N[C@H](CN(C)S(=O)(=O)c2ccc(C)cc2)[C@@H]2C(=O)N(Cc3ccccc3)C(=O)[C@@H]21
O=c1oc2ccccc2c(O)c1C=NCc1ccccn1
Cc1ccc(Nc2nc3nonc3nc2N(C)C)cc1
O=C(CC(=O)N/N=C/c1c(F)cccc1Cl)NCc1ccccc1
COc1ccc(NC(=O)N(C)C[C@@H]2Oc3c(NC(=O)Nc4c(C)noc4C)cccc3C(=O)N([C@@H](C)CO)C[C@@H]2C)cc1
Cc1ccc(S(=O)(=O)Nc2ccc3c(c2)C(=O)N([C@H](C)CO)C[C@H](C)[C@@H](CN(C)Cc2ccccc2)O3)cc1
COCCCNC(=O)c1ccc2c(c1)CCN2S(C)(=O)=O
Nc1c(C(=O)OCC2CCCO2)c2nc3ccccc3nc2n1C1CCCC1 (stereo unspecified)
Cn1c2ccccc2c2c(C(=O)N3CCN(c4ccccn4)CC3)cn(C3CCCC3)c(=O)c21
Cn1c(CNC(=O)c2ccccc2F)nnc1SCC(=O)Nc1nnc(C2CC2)s1
COC(=O)C1CN(S(=O)(=O)c2ccc(C)cc2)CCN1S(=O)(=O)c1ccc(C)cc1 (stereo unspecified)
CCOC(=O)c1ccc(N2C(=O)C(C)=C(C)C2=O)cc1
CCCCCC1CC(=O)N(Cc2ccccc2)C(=O)N1 (stereo unspecified)
CCN1c2ccccc2-c2nc3ccccc3n2C1c1ccccn1 (stereo unspecified)
Cn1c(=O)c2c(ncn2CCN(CCO)Cc2ccccc2)n(C)c1=O
CCCCN(C(=S)NC(=O)c1cc(OC)c(OC)c(OC)c1)c1c(N)n(Cc2ccccc2)c(=O)[nH]c1=O
CCCCn1c(N)c(N(CC)C(=O)c2ccco2)c(=O)[nH]c1=O
CCN(C(=O)C(C)Sc1ccc(S(=O)(=O)N2CCOCC2)cn1)c1ccccc1 (stereo unspecified)
CCCCC1CCC(C(=O)N(CC(C)C)c2c(N)n(Cc3ccccc3)c(=O)[nH]c2=O)CC1 (stereo unspecified)
Cc1cccc(NCc2ccc(O)c3ncccc23)c1
COCCn1nnnc1C(c1ccccc1)N1CCN(C(=O)c2ccco2)CC1 (stereo unspecified)
Cc1ccc([N+](=O)[O-])cc1N=C(c1cccc([N+](=O)[O-])c1)N1CCOCC1
COc1cccc(Oc2nccc(N(C)C)c2C#N)c1
CC(C)CCSc1cc(NCCO)c([N+](=O)[O-])c2nonc12
COc1cc2c(cc1CNC[C@H]1O[C@@H](n3cnc4c(N)ncnc43)[C@H](O)[C@@H]1O)OCO2
CC(OC(=O)c1cccnc1SCc1cc(=O)n2ccccc2n1)c1ccccn1 (stereo unspecified)
CN(C(=O)c1ccc(NC(=O)Cc2ccc(NC(=O)C3CCN(C(=O)C4CC4)CC3)cc2)cc1)C1CC1
O=C(Nc1c(F)cc(F)cc1Br)c1ccco1
CC(C)NC(=O)Nc1ccc2c(c1)C(=O)N([C@H](C)CO)C[C@H](C)[C@@H](CN(C)C(=O)Nc1ccccc1)O2
Nc1nc(C2CC(=O)OC23CCCCC3)cs1 (stereo unspecified)
CCOc1cc(/C=N/NC(=O)C(=O)N/N=C/c2ccc(O)c(OCC)c2)ccc1O
O=C(O)c1ccc2c(c1)nnn2C1CCCCC1
Cc1oc(C(C)(C)C)cc1C(=O)N1CCN(c2ncccc2C(F)(F)F)CC1
O=[N+]([O-])c1ccccc1S(=O)(=O)N1CCN(Cc2ccc3c(c2)OCO3)CC1
CC(=O)c1c(C(C)=O)c(C)n(-c2nc(-c3cccs3)c(C)s2)c1C
COc1cc(-c2nnco2)cc(OC)c1OC
Cc1c(NC(=O)C2Cc3ccccc3CN2C(=O)c2ccco2)c(=O)n(-c2ccccc2)n1C (stereo unspecified)
CCCCNC(=O)CC1N=C2c3ccccc3N=C(SCC(=O)Nc3cccc(C)c3)N2C1=O (stereo unspecified)
